This note sets out measurements from PubChem BioAssay (Tox21).

Molecules are shown by their SMILES. A number with no mark means an inactive call. Results filed as inconclusive are left out. Active and inactive are the calls of the source. Unless noted, the call rests on the fitted dose curve; in most records, active means well fitted curve in the direction sought with a large enough effect in the repeat runs; inconclusive means weak or mixed curves; inactive means no such curve, though single readings can be large; an effect the other way counts as inactive or inconclusive.

Assay [1] in a line: qHTS assay to identify small molecule antagonists of the androgen receptor (AR) signaling pathway using the MDA cell line in the presence of 0.5 nM R1881 - cell viability counter screen (AID 1259242). Further: nearly all actives have a fitted effect of over 45% in size. To be noted: MDA-kb2 viability, CellTiter-Fluor protease fluorescence, 16 h; series mostly up to 92.4 µM. The essentials: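 Fluorescence from CellTiter-Fluor, which reports protease activity of live cells, was read 30 min after reagent addition to MDA-kb2 cells that had been incubated 16 hr with compound and 0.5 nM R1881.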
In general terms: qHTS replaces the single test concentration by a dilution series.

Assay [2] has as its target Estrogen receptor (Homo sapiens) (UniProt P03372). As to the kind of experiment: qHTS assay to identify small molecule antagonists of the estrogen receptor alpha (ER-alpha) signaling pathway using the BG1 cell line in the presence of 0.1 nM 17-beta-estradiol (AID 1259244). Further: nearly all actives have a fitted effect of over 50% in size. The settings on record: VM7Luc4E2 (BG1) ERE-luciferase, antagonist mode, 0.1 nM E2, 22 h; series mostly up to 92.4 µM. The essentials:
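Quantitative high-throughput screen in VM7Luc4E2 cells: compound plus 0.1 nM E2 (final), 22 h, 37C, 5% CO2; ONE-Glo added, 30 min room temperature, luminescence measured.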

A short description of assay [3]: qHTS assay to identify small molecule HDAC inhibitors (AID 1259364). Further: nearly all actives have a fitted effect of over 45% in size. Further: potency means the concentration at half of the fitted maximal effect. On activity change, negative = inhibition: top concentration of the series differs between compounds. The settings on record: HCT-116 HDAC-Glo I/II luminescence, 2 h; series mostly up to 92.4 µM. Summed up:
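Endogenous HDAC class I/II activity was measured in wild-type HCT-116 cells by HDAC-Glo luminescence after 2 h compound treatment.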

A short description of assay [4]: qHTS assay to identify small molecule HDAC inhibitors - cell viability counter screen (AID 1259365). Further: nearly all actives have a fitted effect of over 50% in size. The settings on record: HCT-116 viability, CellTiter-Glo ATP luminescence, 2 h; series mostly up to 92.4 µM. Summed up:
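Counter screen in wild-type HCT-116 cells: compounds dissolved in DMSO are pin-transferred onto overnight-plated cells and left 2hr at 37C. ATP-based CellTiter-Glo luminescence then measures viable cells.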

Assay [5] in a line: qHTS assay to identify small molecule agonists of the sonic hedgehog signaling (Shh) pathway - cell viability counter screen (AID 1259366). Further: nearly all actives have a fitted effect of over 50% in size. To be noted: NIH/3T3 Gli1-Luc viability, CellTiter-Fluor, 24 h; series mostly up to 92.4 µM. The essentials:
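Cells are plated at 2,000 per well and left 4hr at 37C, 5% CO2 before compound addition. After 23hr of treatment, CellTiter-Fluor reagent is added for 1hr at 37C and fluorescence is measured.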

A short description of assay [6]: qHTS assay to identify small molecule antagonists of the sonic hedgehog signaling (Shh) pathway - cell viability counter screen (AID 1259367). Further: nearly all actives have a fitted effect of over 55% in size. The settings on record: NIH/3T3 Gli1-Luc viability, CellTiter-Fluor, 24 h; series mostly up to 92.4 µM. The essentials: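 NIH/3T3-derived Gli1-Luc reporter cells, 2,000/well, plated 4 hr before compound addition, then stimulated with conditioned medium for 24 hr at 37C. Viability measured in the same wells by CellTiter-Fluor fluorescence, reagent added at 23 hr for 1 hr.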

Assay [7] can be described thus: qHTS assay to identify small molecule agonists of the sonic hedgehog signaling (Shh) pathway (AID 1259368; calls by dose curve;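 further: NIH/3T3-derived 3T3Gli1-Luc cells carrying a stable Gli1-driven firefly luciferase reporter; nearly all actives have a fitted effect of over 15% in size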). The settings on record: NIH/3T3 Gli1-Luc reporter, luciferase, 24 h, hits give high values; series mostly up to 92.4 µM. The essentials:
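Luminescent signal was taken as a measure of Gli1-controlled luciferase expression in stably transfected NIH/3T3-derived cells that had been treated for 24 hr with compounds delivered in DMSO.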

The nature of assay [8]: qHTS assay to identify small molecule antagonists of the sonic hedgehog signaling (Shh) pathway (AID 1259369; calls by dose curve; further: nearly all actives have a fitted effect of over 45% in size). The settings on record: NIH/3T3 Gli1-Luc reporter, Shh antagonist, luminescence 24 h; series mostly up to 92.4 µM. The essentials: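 Screening used 3T3Gli1-Luc cells at 2,000 per well, compounds delivered in DMSO, and conditioned medium as agonist stimulus; plates incubated 24hr at 37 C and 5% CO2 before a 30min luciferase step.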

The nature of assay [9]: qHTS assay to identify small molecule phospholipidosis (PLD) inducers (AID 1259344; active means well fitted curve in the direction sought with a large enough effect; an effect the other way counts as inactive or inconclusive). The settings on record: HepG2 phospholipidosis, LipidTOX Red imaging, 24 h; series mostly up to 38.3 µM. Summed up: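 HepG2 cells, 900/well, treated with compound plus LipidTOX Red for 24 h at 37 C; amiodarone positive and DMSO negative controls. Fixed with paraformaldehyde/Hoechst, then high-content imaging scored LipidTOX pit count and integrated intensity per well and per cell.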
On the % scale 0 is the no-effect control and ±100 the full control effect.

Estrogen receptor (Homo sapiens), sequence (P03372 whole entry, looked up): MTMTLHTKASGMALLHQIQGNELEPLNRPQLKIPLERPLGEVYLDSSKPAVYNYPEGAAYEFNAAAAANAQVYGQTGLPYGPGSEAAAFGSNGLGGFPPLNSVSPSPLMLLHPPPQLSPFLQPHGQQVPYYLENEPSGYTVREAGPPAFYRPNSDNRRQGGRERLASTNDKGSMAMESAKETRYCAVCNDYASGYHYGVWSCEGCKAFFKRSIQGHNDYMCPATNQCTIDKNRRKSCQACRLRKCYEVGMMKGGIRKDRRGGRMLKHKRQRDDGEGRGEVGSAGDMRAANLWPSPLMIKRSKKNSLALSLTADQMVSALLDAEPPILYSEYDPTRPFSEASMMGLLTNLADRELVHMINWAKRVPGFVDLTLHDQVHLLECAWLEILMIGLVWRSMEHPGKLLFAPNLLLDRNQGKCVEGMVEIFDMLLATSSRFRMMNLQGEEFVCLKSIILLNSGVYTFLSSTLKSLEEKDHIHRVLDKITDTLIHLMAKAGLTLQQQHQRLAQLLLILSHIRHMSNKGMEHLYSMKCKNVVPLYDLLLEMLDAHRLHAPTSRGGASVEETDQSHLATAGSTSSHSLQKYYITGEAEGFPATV

In the case of `Oc1ccccc1-c1nnco1`, the outcome in [1], in assay [4] and in assay [7] was inactive. The Potency result in assay [2], in assay [3], in assay [5], in [6] and in assay [8] was “inactive” throughout.

Take `CCOC(=O)/C=C/c1ccccc1`: the outcome in assay [1], in assay [4] and in assay [7] was inactive. Also, the Potency result in assay [2], in [3], in assay [5], in [6] and in assay [8] was “inactive” each time.

Regarding `CCCCNC1CC(C)(C)NC(C)(C)C1`, the result in assay [1], in assay [4] and in [7] was inactive. Also, the Potency result in assay [2], in [3], in assay [5], in assay [6] and in assay [8] was “inactive” in each case.

In the case of `Cc1ccc(C=O)cc1C`, the outcome in assay [1], in assay [4] and in [7] was inactive. Further, the Potency result in assay [2], in assay [3], in [5], in assay [6] and in assay [8] was “inactive” each time.

As to `CCOCCOC(=O)/C=C/c1ccc(OC)cc1`, the outcome in [1], in assay [4] and in assay [7] was inactive. The Potency entry in [2], in assay [5], in assay [6] and in assay [8] was “inactive” throughout. Besides, the Potency in assay [3] is 11.9 µM (active).

On to `CCNC(=O)C1CC(C)CCC1C(C)C` (configuration not stated), for which the outcome in [1], in assay [4] and in [7] was inactive. The Potency entry in assay [2], in assay [3], in assay [5], in assay [6] and in assay [8] was “inactive” in each case.

Regarding `C=C(C)C(=O)OCCOP(=O)(O)OCCOC(=O)C(=C)C`, the result in [1], in assay [4] and in assay [7] was inactive. Moreover, the Potency result in assay [2], in [3], in assay [5], in [6] and in assay [8] was “inactive” throughout.

Take `CCC(C)NC(N)=O` (configuration not stated): the result in [1], in assay [4] and in [7] was inactive. Besides, the Potency result in [2], in [3], in assay [5], in assay [6] and in assay [8] was “inactive” throughout.

Take `CC(C)N(c1ccccc1)C(C)C`: the outcome in [1], in assay [4] and in [7] was inactive. In addition, the Potency result in assay [2], in assay [3], in assay [5], in assay [6] and in assay [8] was “inactive” in each case.

`COCCOCCOCCOCCO`: the outcome in assay [1], in assay [4] and in assay [7] was inactive. Moreover, the Potency result in assay [2], in [3], in [5], in assay [6] and in assay [8] was “inactive” each time.

In the case of `CCCC(=O)C(C)=O`, the result in assay [1], in assay [4] and in [7] was inactive. For the same compound, the Potency entry in assay [2], in [3], in assay [5], in assay [6] and in assay [8] was “inactive” each time.

Turning to `C[C@@H](Oc1ccc(CNC(=O)c2cccnc2Oc2ccc3c(c2)OCO3)c(F)c1)C(=O)O`, the outcome in [1], in assay [4] and in assay [7] was inactive. Also, the Potency entry in assay [2], in [3], in assay [5], in [6] and in assay [8] was “inactive” each time.

Turning to `OCCC(F)(F)C(F)(F)C(F)(F)C(F)(F)C(F)(F)C(F)(F)C(F)(F)C(F)(F)F`, the outcome in assay [1], in assay [4] and in assay [7] was inactive. Further, the Potency entry in assay [2], in assay [3], in assay [5], in assay [6] and in assay [8] was “inactive” throughout.

For the compound `CCOc1cc([N+](=O)[O-])c(OCC)cc1N1CCOCC1`, the result in [1] and in [4] was inactive. Besides, the Potency result in assay [2], in assay [3], in assay [5], in assay [6] and in assay [8] was “inactive” throughout.

Regarding `COC(=O)CCc1ccc(OCC(O)CNC(C)C)cc1` (configuration not stated), the outcome in [1], in [9], in [4] and in assay [7] was inactive. For the same compound, the Potency entry in assay [3], in assay [5], in assay [6] and in assay [8] was “inactive” each time.

`CC(C)C[C@H](NC(=O)CNC(=O)[C@H](Cc1ccc(O)cc1)NC(=O)[C@H](CO)NC(=O)[C@H](Cc1c[nH]c2ccccc12)NC(=O)[C@H](Cc1cnc[nH]1)NC(=O)[C@@H]1CCC(=O)N1)C(=O)N[C@@H](CCCN=C(N)N)C(=O)N1CCC[C@H]1C(=O)NCC(N)=O` (stereo in doubt): the outcome in assay [1], in [9], in assay [4] and in assay [7] was inactive. Moreover, the Potency entry in assay [3], in assay [5], in assay [6] and in assay [8] was “inactive” throughout.

As to `CCCCN`, the result in assay [1] and in assay [4] was inactive. Also, the Potency entry in assay [2], in [3], in assay [5], in assay [6] and in assay [8] was “inactive” each time.

Turning to `CCOC(=O)CC(=O)c1ccccc1`, the result in assay [1] and in [4] was inactive. For the same compound, the Potency entry in assay [2], in assay [5], in [6] and in assay [8] was “inactive” in each case.

With `O=P(O)(O)OP(=O)(O)O`, the outcome in assay [1], in assay [9], in [4] and in assay [7] was inactive. The Potency result in [3], in [5], in [6] and in assay [8] was “inactive” each time.

With `Cc1ccccc1OCC(O)CO` (configuration not stated), the outcome in assay [1], in assay [9], in assay [4] and in assay [7] was inactive. Also, the Potency entry in [3], in [5], in assay [6] and in assay [8] was “inactive” throughout.

Turning to `Cc1cc(NC(=O)C2=C(O)c3ccccc3S(=O)(=O)N2C)no1`, the result in assay [1], in assay [9], in [4] and in [7] was inactive. In addition, the Potency result in assay [3], in [5], in assay [6] and in assay [8] was “inactive” each time.

With `N[C@@H](CCC(=O)N[C@@H](CS)C(=O)NCC(=O)O)C(=O)O`, the viability change, negative = cytotoxic in [1] was 1.98% [at 19 µM]; in assay [5], -6.52% [at 19 µM]; in [6], 0.577% [at 19 µM]. Moreover, the compound was called inactive in assay [9]. The activity change, negative = inhibition in assay [3] was -2.25% [at 19 µM]; in assay [8] it was 20% [at 19 µM]. Besides, in [4], the activity change, negative = cytotoxicity was 2.26% [at 19 µM]. Also, in assay [7], the activity change was -0.793% [at 18.9 µM].
